Source: PubChem (National Center for Advancing Translational Sciences (NCATS))
DT40 TDP1 CPT: growth inhibition of DT40 Tdp1-/-;hTDP1 cells with camptothecin (screen for TDP1 inhibitors); chicken DT40 Tdp1-/-;hTDP1 cells + 20 nM CPT, ATP luminescence, 48 h; Potency, µM (highest dose often 46.2 µM), inactives show at the top dose activity change, negative = growth inhibition, hits mostly inhibitors; 12% of 420,000 active; AID 686979; also: potency is read from the fitted curve at half-maximal effect; nearly all actives have a fitted effect of over 55% in size
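Chicken DT40 Tdp1-/- cells complemented with human TDP1, 400 cells/well, exposed to compounds plus 20 nM camptothecin for at least 48 h at 37 C; viability read as ATP content by CellTiter-Glo luminescence.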
DT40 TDP1 no CPT: qHTS for Inhibitors of human tyrosyl-DNA phosphodiesterase 1 (TDP1): qHTS in cells in absence of CPT. DT40 Tdp1-/- hTDP1 cells, no CPT, ATP luminescence, 48 h. Potency, µM (series often up to 46.2 µM), without a hit: at the top dose activity change, negative = growth inhibition, actives largely listed as inhibitors. 15% of 420,000 active; also: potency is read from the fitted curve at half-maximal effect; nearly all actives have a fitted effect of over 55% in size
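Camptothecin absent (DMSO only). Human TDP1-complemented DT40 knockout cells, 400 cells/well, 37 °C for minimum 48 hr; ATP measured via CellTiter-Glo, 30 min dark incubation, luminescence.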
HT1080 IDH1KD tx: toxicity to HT-1080 IDH1 knockdown cells (counter line) | HT-1080 IDH1 knockdown viability, ATP luminescence, 48 h | 2% of 360,000 active | Potency, µM (series often up to 46.1 µM), without a hit: top-dose activity, negative = toxicity, actives largely listed as cytotoxic;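 also: potency is read from the fitted curve at half-maximal effect; 0% = DMSO wells and -100% = cell-free medium wells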
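CellTiter-Glo luminescence after 48 h compound exposure at 37 degrees C of IDH1-knockdown HT-1080 cells in 5% FBS RPMI. %Activity scaled between DMSO wells and cell-free media wells, with curves fitted and assigned curve classes.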
HT1080NT lethal: kills 2HG-producing HT-1080-NT fibrosarcoma cells; HT-1080-NT fibrosarcoma viability, CellTiter-Glo ATP luminescence, 48 h; Potency, µM (series often up to 46.1 µM), for the others: at the highest dose activity, negative = less viability, most hits filed as cytotoxic; 1.6% of 360,000 active;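 also: NT is the 2HG producing partner of a matched IDH1 knockdown line; potency is read from the fitted curve at half-maximal effect; 0% = DMSO-treated cells and -100% = media-only wells without cells; nearly all actives have a fitted effect of over 55% in size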
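Toxicity toward the 2HG-producing NT line was scored as %Activity, normalised to DMSO and no-cell wells, from CellTiter-Glo luminescence after 48 hours' treatment.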
IL1B secr inh: blocks inflammasome-driven IL-1 beta release; THP-1 LPS/ATP IL-1B secretion, AlphaLISA, 16 h; stronger effect = lower value; activity change, % at 57.5 µM; 4.7% of 360,000 active; in the data active = activity change below about -50%; inconclusive = mostly about -30% to -49%
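Secreted IL-1B measured by AlphaLISA bead assay after 16 h compound exposure of THP-1 cells; compounds (final up to 57.5 uM) added 1 h before LPS (250 ng/mL) and ATP (1.25 mM) stimulation; lower signal means less secretion.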
Active calls of the source: *; u = inconclusive; x = no result given; [ ] = another dose, or the depositor's remark. In the library only some 19% were active in any assay of this set; here they are far more common. Unless noted, calls follow the shape of the dose curve; as a rule, active = well fitted curve in the direction sought with a large enough effect; inconclusive = small, poorly fitted or top-dose-only effect, or another doubt; inactive = no such curve, though single readings can be large; an effect the other way counts as inactive or inconclusive. Unless noted, % is scaled to controls: 0 for no effect and ±100 for the full control effect.

SMILES	DT40 TDP1 CPT	DT40 TDP1 no CPT	HT1080 IDH1KD tx	HT1080NT lethal	IL1B secr inh
CCOc1ccc(NC(=O)COC(=O)C23CC4CC(CC(C4)C2)C3)c([N+](=O)[O-])c1	18µM*	u	-3%	1%	12
O=C(COC(=O)CSc1ccc(F)cc1)NC1CCCCCC1	u	-6%	0%	1%[9.24 µM]	37
O=C(c1ccc(S(=O)(=O)Nc2cccc(C(F)(F)F)c2)cc1)N1CCN(c2ccccc2O)CC1	u	23µM*	u	-16%	u
Cc1ccc([C@H]2N[C@]3(CCCN(Cc4ccc(F)cc4)C3=O)[C@H]3C(=O)N(C)C(=O)[C@@H]23)cc1	u	13µM*	-6%	-5%	-25
CCOC(=O)N1CCC(N2Cc3cccc(C(=O)Nc4cc(F)ccc4F)c3C2=O)CC1	u	u	3%	1%	15
Cn1c(SCc2ccc(Br)cc2)nc2ccccc2c1=O	u	12µM*	-25%	-27%	-1
NC(=S)Nc1ccc(Oc2ccc(NC(N)=S)cc2)cc1	-23%	-15%	11%	-2%	13
Cn1nc(C(=O)N2CCN(C(c3ccccc3)c3ccccc3)CC2)c2ccccc2c1=O	23µM*	u	u	u	-3
COc1ccc(-c2nc3cc(C)ccn3c2NCc2ccc3c(c2)OCO3)cc1	u	u	-22%	-11%	-2
O=C(NCc1ccccc1F)C1CCCN(S(=O)(=O)N2CCOCC2)C1 (centres undefined)	4%	17%	1%	0%	2
Cc1ccc(C)c(NC(=O)C(=O)NCCc2csc(-c3ccc(C(F)(F)F)cc3)n2)c1	-50%	u	x	x	x
Cc1nn2c(=O)cc(COc3ccc(/C=C(\C#N)C(=O)Nc4ccc(F)cc4)cc3)nc2s1	-13%	4%	x	x	x
O=C(NC1CCCCC1)c1ccc(-c2ccccc2)cc1	-23%	-21%	13%	14%	-16
C=CC[C@@H](CC(=O)N[C@H](CO)Cc1ccccc1)C(=O)N[C@@H](COC(=O)[C@@H](CC=C)CC(=O)OC(C)(C)C)Cc1ccccc1	16µM*	u	-7%	-4%	-19
CN(C)C(=O)c1ccc(-c2cc(NCc3ccccc3)ncn2)cc1	-4%	1%	x	x	x
COc1ccccc1CNCC(O)(c1ccc(F)cc1)c1ccc(F)cc1	18µM*	13µM*	-12%	-17%	-26
COc1ccc(NC(=O)c2sc3nc4c(c(-c5ccc(OC)cc5)c3c2N)C(=O)CC(C)(C)C4)cc1	23µM*	13µM*	x	x	x
CCOC(=O)c1c(-c2ccc(Br)cc2)csc1NC(=O)c1ccc(C(C)(C)C)cc1	-7%	2%	x	x	x
CNC(=O)/C(=C\c1ccc([N+](=O)[O-])cc1)NC(C)=O	-1%	1%	12%	10%	-5
CCOC(=O)N1CCC(N2Cc3cccc(C(=O)Nc4ccc(N(CC)CC)cc4C)c3C2=O)CC1	u	16µM*	-4%	-9%	-6
O=C(NN=Cc1ccccc1O)c1cccc([N+](=O)[O-])c1	0.82µM*	0.16µM*	1.2µM*	0.29µM*	160
CCc1ccc(N=c2c([N+](=O)[O-])nn(-c3ccc4c(c3)OCCO4)n2O)cc1	-13%	-12%	15%	9%	-19
COc1cccc(CNC(=O)c2cc3c(cc2Cl)N2CCCCCC2=NS3(=O)=O)c1	-19%	-20%	2%	5%	6
CCc1nc2ccc(C(=O)NCCOc3ccc(OC)cc3)cn2c1N(C)Cc1nccn1C	-28%	-14%	15%	3%	-17
O=C(Nc1ccccc1N1CCN(C(=O)c2ccccc2)CC1)c1cc2ccccc2o1	u	21µM*	5%	8%	17
SMILES	DT40 TDP1 CPT	DT40 TDP1 no CPT	HT1080 IDH1KD tx	HT1080NT lethal	IL1B secr inh
CC(=O)OC1C2CCC1C([N+]1(C)CCCCC1)CC2 (centres undefined)	3%	-1%	2%	1%	32
COc1cccc(/C=C/c2nccc3ccccc23)c1OC	u	16µM*	x	x	x
COc1ccc(CCNC(=O)c2cc3c(=O)n4ccccc4nc3n(CCN3CCOCC3)c2=N)cc1	3.7µM*	2.6µM*	-8%	-15%	-9
Cc1csc2nc(COC(=O)c3ccccc3NC(=O)c3cccc(Br)c3)cc(=O)n12	18µM*	8.2µM*	x	x	x
COCc1c(C(=O)N/N=C/c2ccncc2)nnn1-c1nonc1N	-7%	2%	10%	21%	36
CCn1cc(C(=O)O)c(=O)c2cc(F)c(N3CCN(C(=S)NC(=O)c4cccc(F)c4)CC3)cc21	u	-4%	13%	21%	5
CCOc1ccc(Nc2cc(C)nc(-n3nc(C)cc3C)n2)cc1	0.46µM*	0.58µM*	0.41µM*	u	12
O=C(OCc1ccccc1)C1CCN(S(=O)(=O)c2cccs2)CC1	-29%	-3%	17%	12%	18
COc1cc(/C=C/c2ccc3cccc(OC)c3n2)c(O)c([N+](=O)[O-])c1	-24%	-15%	-6%	-20%	u
N#CCCN(C(=S)Nc1ccc(S(=O)(=O)N2CCOCC2)cc1)c1ccccc1F	-23%	-27%	-4%	0%	-1
Cn1nc(-c2ccccc2)cc1NC(=O)[C@@H]1O[C@H](CO)[C@H](O)[C@H](O)[C@H]1O	-24%	-9%	0%	6%	23
O=C1/C(=C\c2cccs2)N=C(c2cccs2)N1Nc1ccccc1	-4%	-11%	-15%	-29%	-61*
O=C(NCC1CCC2(CCN(Cc3cccc(-c4ccco4)c3)CC2)O1)c1ccccc1 (centres undefined)	-12%[9.04 µM]	-23%	x	x	x
O=C1C(Cc2ccccc2)NC(=S)N1Cc1ccccc1 (centres undefined)	7%	-3%	1%	-3%	-1
C/C=C1\COC(C(=O)NCCCN2CCCC2=O)(C(F)(F)F)C=C1C=C(C)C (centres undefined)	21µM*	18µM*	9%	1%	-8
Fc1ccc(-c2noc3ncnc(NCc4cccc(Cl)c4)c23)cc1	-4%	u	x	x	x
CCC(C)[C@H]1CNC(=O)C(=O)N1CCc1cccc2ccccc12 (some centres undefined)	-7%	-12%	-13%	0%	x
COc1ccc(OC)c(S(=O)(=O)NC(=O)C2(C)CCN2C(=O)CC2CCCC2)c1 (centres undefined)	-1%	-4%	17%	5%	-8
Nc1c(C(=O)Nc2ccc(Br)cc2)sc2nc(N3CCOCC3)c3c(c12)CCCC3	21µM*	u	0%	10%	11
COCCNC(=S)N/N=C(\C)c1ccc(Cl)c(Cl)c1Cl	4.1µM*	4.6µM*	-9%	0%	19
CC[C@H](CO)Oc1cc(NCc2cccc(N)c2)c2ncn(C(C)C)c2c1	26µM*	u	u	u	161
